Several values for one entry are separate records, joined by “and”; a condition that tells them apart may be missing. Identical values can stand only once. Inconclusive results are not listed. Activity calls are given as the source filed them. Unless noted, the call rests on the fitted dose curve.
assay: qHTS assay to identify small molecule antagonists of the sonic hedgehog signaling (Shh) pathway - cell viability counter screen (AID 1259367; active means well fitted cell-killing curve with a large enough effect in the repeat runs; further: nearly all actives have a fitted effect of over 55% in size; further: potency means the concentration at half of the fitted maximal effect); settings: NIH/3T3 Gli1-Luc viability, CellTiter-Fluor, 24 h; series mostly up to 92.4 µM; viability change, negative = cytotoxic: at the top concentration
Summary of the method: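 Cytotoxicity was assessed in parallel with Shh reporter activity by measuring live-cell protease fluorescence (CellTiter-Fluor) in NIH/3T3 cells stably carrying Gli1-Luc, treated with compound under conditioned medium stimulation for 23 hr plus 1 hr reagent incubation.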
On the % scale 0 is the no-effect control and ±100 the full control effect.

| Structure (SMILES) | viability change, negative = cytotoxic | Potency |
| --- | --- | --- |
| CN1[C@@H]2CC[C@@H]1CC(OC(=O)C(CO)c1ccccc1)C2 (stereo not given in full) | -16.4% [at 42.5 µM] (inactive) |  |
| O=C(Oc1ccccc1)c1cccc(C(=O)Oc2ccccc2)c1 | -6.6% (inactive) |  |
| CO[Si](CCC1CCC2OC2C1)(OC)OC (stereo not given) | -4.43% (inactive) |  |
| CC(C)(C)c1cc(/C=C2\SC(=N)NC2=O)cc(C(C)(C)C)c1O | 0.567% (inactive) |  |
| COC(=O)CC(C)CCC=C(C)C (stereo not given) | -0.0644% (inactive) |  |
| CNC(=S)NN |  | 17.2 µM (active) |
| CC(=O)O[C@@H]1C[C@@H]2CC[C@@]1(C)C2(C)C | 1.66% (inactive) |  |
| CCCCCCCCCCCCOC(=O)c1cc(O)c(O)c(O)c1 |  | 34.2 µM (active) and 6.11 µM (active) |
| Cc1occc1SSc1ccoc1C | -7.01% (inactive) |  |
| CC(C)c1ccc(O)c(C(C)C)c1 | -20.8% (inactive) |  |
| CC1(C)COCN1 | -1.99% (inactive) |  |
| CCC(C)c1ccccc1 (stereo not given) | 0.796% (inactive) |  |
| CCC1CCCCC1 | 1.5% (inactive) |  |
| CCO[Si](C)(C)OCC | 3.76% (inactive) |  |
| CC(C)C(=O)OCc1ccccc1 | 2.84% (inactive) |  |
| CC(C)(c1cc(Br)c(O)c(Br)c1)c1cc(Br)c(O)c(Br)c1 |  | inactive |
| CCC1(c2cnc[nH]2)Cc2ccccc2C1 | -10.3% [at 42.5 µM] (inactive) |  |

| Structure (SMILES) | viability change, negative = cytotoxic | Potency |
| --- | --- | --- |
| CC1CCCCN1CCCOC(=O)c1ccc(OC2CCCCC2)cc1 (stereo not given) | 0.105% [at 42.5 µM] (inactive) |  |
| CCCCCCCOC(=O)c1ccccc1C(=O)OCCCCCCC | 5.77% (inactive) |  |
| C=CC(C)(CCC=C(C)C)OC(=O)/C=C/c1ccccc1 (stereo not given) | 1.32% (inactive) |  |
| COC(=O)[C@]1(C)CCC[C@@]2(C)[C@H]1CC=C1C=C(C(C)C)CC[C@@H]12 | 1.93% (inactive) |  |
| ClC/C=C\CCl | 0.393% (inactive) |  |
| C=C(C)C(=O)OCCC[Si](Cl)(Cl)Cl | -1.46% (inactive) |  |
| Oc1cc2ccccc2cc1O | -10.7% (inactive) |  |
| O=C1Nc2ccc(Cl)cc2[C@@](C#CC2CC2)(C(F)(F)F)O1 | -26.3% [at 42.5 µM] (inactive) |  |
| CC=O |  | 28.6 µM (active) |
| c1cc2c3c(c1)ccc1cccc(c13)C2 | 5.52% (inactive) |  |
| CC(COC(=O)c1ccccc1)OC(=O)c1ccccc1 (stereo not given) | -1.25% (inactive) |  |
| N#CSCSc1nc2ccccc2s1 |  | 24.3 µM (active) |
| O=C(O)CC(=O)O | -6.42% (inactive) |  |
| O=C1NC2CCCCN2C12CCN(CCCN1c3ccccc3CCc3ccc(Cl)cc31)CC2 (stereo not given) |  | 29.8 µM (active) |
| COc1ccc(C#N)cc1 | 4.43% (inactive) |  |
| CCCCCCCCCCCC(=O)N(CC)CC | 0.158% (inactive) |  |

assay: qHTS assay to identify small molecule agonists of the sonic hedgehog signaling (Shh) pathway (AID 1259368); settings: NIH/3T3 Gli1-Luc reporter, luciferase, 24 h; series mostly up to 92.4 µM; activity change: at the top concentration;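 further: NIH/3T3-derived 3T3Gli1-Luc cells carrying a stable Gli1-driven firefly luciferase reporter; nearly all actives have a fitted effect of over 15% in size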
Summary of the method: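 Luminescence was read after 30 min at room temperature with luciferase reagent. Before that, 3T3Gli1-Luc cells (NIH/3T3 clone, stable Gli1-Luc reporter; 2,000/well) were exposed to compounds for 24 hr at 37C, 5% CO2, compounds being added 4 hr post-plating.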

| Structure (SMILES) | activity change | Potency |
| --- | --- | --- |
| CO[Si](CCC1CCC2OC2C1)(OC)OC (stereo not given) | 0.197% (inactive) |  |
| CNC(=S)NN | -11.8% (inactive) |  |
| CC(=O)O[C@@H]1C[C@@H]2CC[C@@]1(C)C2(C)C | -0.48% (inactive) |  |
| Cc1occc1SSc1ccoc1C | 0.852% (inactive) |  |
| CCC(C)c1ccccc1 (stereo not given) | -0.78% (inactive) |  |
| CCC1CCCCC1 | -1.04% (inactive) |  |
| COC(=O)C1=C(C)NC(C)=C(C(=O)OCCCN2CCC(c3ccccc3)(c3ccccc3)CC2)C1c1cccc([N+](=O)[O-])c1 (stereo not given) | -5.28% [at 42.5 µM, active compounds read high] (inactive) |  |
| CCO[Si](C)(C)OCC | -0.849% (inactive) |  |
| CC(C)C(=O)OCc1ccccc1 | -0.0163% (inactive) |  |
| CC(C)(c1cc(Br)c(O)c(Br)c1)c1cc(Br)c(O)c(Br)c1 |  | inactive |
| CCC1(c2cnc[nH]2)Cc2ccccc2C1 | -1.16% [at 42.5 µM, active compounds read high] (inactive) |  |
| CC1CCCCN1CCCOC(=O)c1ccc(OC2CCCCC2)cc1 (stereo not given) | 0.137% [at 42.5 µM, active compounds read high] (inactive) |  |
| CCCCCCCOC(=O)c1ccccc1C(=O)OCCCCCCC | -0.404% (inactive) |  |
| C=CC(C)(CCC=C(C)C)OC(=O)/C=C/c1ccccc1 (stereo not given) | -1.72% (inactive) |  |
| COC(=O)NCCC[Si](OC)(OC)OC | -4.39% (inactive) |  |
| ClC/C=C\CCl | -0.277% (inactive) |  |
| C=C(C)C(=O)OCCC[Si](Cl)(Cl)Cl | 0.209% (inactive) |  |
| Oc1cc2ccccc2cc1O | -1.09% (inactive) |  |
| O=C1Nc2ccc(Cl)cc2[C@@](C#CC2CC2)(C(F)(F)F)O1 | -0.732% [at 42.5 µM, active compounds read high] (inactive) |  |
| c1cc2c3c(c1)ccc1cccc(c13)C2 | -1.13% (inactive) |  |
| CC(COC(=O)c1ccccc1)OC(=O)c1ccccc1 (stereo not given) | 0.126% (inactive) |  |
| Cc1cccc(Br)c1 | -3.88% (inactive) |  |
| O=C(O)CC(=O)O | 0.254% (inactive) |  |
| COc1ccc(C#N)cc1 | 0.871% (inactive) |  |
| CCCCCCCCCCCC(=O)N(CC)CC | 1.68% (inactive) |  |

assay: qHTS assay to identify small molecule antagonists of the sonic hedgehog signaling (Shh) pathway (AID 1259369); settings: NIH/3T3 Gli1-Luc reporter, Shh antagonist, luminescence 24 h; series mostly up to 92.4 µM; activity change, negative = inhibition: at the top concentration; further: nearly all actives have a fitted effect of over 45% in size; further: potency means the concentration at half of the fitted maximal effect
Summary of the method: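 Antagonist mode: compound added to 3T3 Gli1-Luc cells followed by conditioned-medium stimulation, 24 h at 37 C, 5% CO2. Inhibition taken as loss of Gli1-driven luciferase luminescence.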

| Structure (SMILES) | activity change, negative = inhibition | Potency |
| --- | --- | --- |
| CN1[C@@H]2CC[C@@H]1CC(OC(=O)C(CO)c1ccccc1)C2 (stereo not given in full) | -17.5% [at 42.5 µM] (inactive) |  |
| O=C(Oc1ccccc1)c1cccc(C(=O)Oc2ccccc2)c1 | 31.2% (inactive) |  |
| CCCCCCCCCCCCOC(=O)c1cc(O)c(O)c(O)c1 |  | 1.21 µM (active) and 2.17 µM (active) |
| CC(C)c1ccc(O)c(C(C)C)c1 | -29.3% (inactive) |  |
| CCC(C)c1ccccc1 (stereo not given) | 4.16% (inactive) |  |
| CCC1CCCCC1 | 7.54% (inactive) |  |
| COC(=O)C1=C(C)NC(C)=C(C(=O)OCCCN2CCC(c3ccccc3)(c3ccccc3)CC2)C1c1cccc([N+](=O)[O-])c1 (stereo not given) |  | 33.5 µM (active) |
| CCO[Si](C)(C)OCC | -1.86% (inactive) |  |
| CC(C)(c1cc(Br)c(O)c(Br)c1)c1cc(Br)c(O)c(Br)c1 |  | 60.9 µM (active) and 64.9 µM (active) |
| COC(=O)NCCC[Si](OC)(OC)OC | -18.6% (inactive) |  |
| COC(=O)[C@]1(C)CCC[C@@]2(C)[C@H]1CC=C1C=C(C(C)C)CC[C@@H]12 | 3.21% (inactive) |  |
| ClC/C=C\CCl | -1.15% (inactive) |  |
| CC=O |  | 0.0161 µM (active) |
| N#CSCSc1nc2ccccc2s1 |  | 1.93 µM (active) |
| Cc1cccc(Br)c1 |  | 27.4 µM (active) |
| O=C1NC2CCCCN2C12CCN(CCCN1c3ccccc3CCc3ccc(Cl)cc31)CC2 (stereo not given) |  | 21.1 µM (active) |
| COc1ccc(C#N)cc1 | 8.18% (inactive) |  |

From PubChem BioAssay (Tox21)
